This is part of a sample that, as a whole, favours compounds with a hit. Of some 83,000 tested, about 20% had one in any assay.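 Percent growth is the endpoint: 0 to 100 indicates growth inhibition (40 means 60% inhibition), 0 means no net growth, and negative values indicate cell death.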 Activity calls are given as the source filed them. The calls were made as follows: active = growth percent below 10; inactive = the rest.
Key:
Assay in all cases: NCI-60 one-dose screen, 48 h (100 = growth as untreated, 0 = no growth, -100 = all killed)
Settings in all cases: 10 µM unless noted
[1] = test system: SR leukemia
[2] = test system: RPMI-8226 leukemia
[3] = test system: OVCAR-8 ovarian
[4] = test system: OVCAR-5 ovarian
[5] = test system: OVCAR-4 ovarian
[6] = test system: SK-OV-3 ovarian
[7] = test system: IGROV1 ovarian
[8] = test system: OVCAR-3 ovarian
[9] = test system: HS 578T breast
[10] = test system: NCI/ADR-RES ovarian
[11] = test system: T-47D breast
[12] = test system: BT-549 breast
[13] = test system: MDA-MB-435 melanoma
[14] = test system: SW-620 colon
[15] = test system: MCF7 breast
[16] = test system: HCT-116 colon
[17] = test system: HCC-2998 colon
[18] = test system: KM12 colon

Measured: growth

COc1ccc(-c2cc(-c3cc(OC)c(OC)c(OC)c3)c(C#N)c(=O)n2CCCCCC(=O)NO)cc1
inactive: [1] 78.2% | [2] 72.8% | [3] 87% | [4] 108% | [5] 100% | [6] 122% | [7] 101% | [8] 101% | [9] 85.2% | [10] 96.1% | [11] 71.7% | [12] 99.5% | [13] 98.2% | [14] 101% | [15] 89% | [16] 88% | [17] 110% | [18] 93.4%

COc1cc(-c2nc(NC(C)=O)sc2-c2ccnc(NCCNS(=O)(=O)c3ccccc3)n2)ccc1Cl
active: [12] -8.24% | [13] -62.3%
inactive: [1] 13.1% | [2] 13.8% | [3] 37.6% | [4] 84.9% | [5] 61.6% | [6] 26.9% | [7] 51.6% | [8] 25.7% | [9] 27.3% | [10] 93.2% | [11] 41.8% | [14] 33.3% | [15] 14.1% | [16] 12.2% | [17] 73.2% | [18] 25.6%

CC1COCC(C)N1C1=C(Cl)C(=O)c2ccccc2C1=O (stereo unspecified)
inactive: [1] 41.6% | [2] 52.5% | [3] 47.4% | [4] 106% | [6] 95.9% | [7] 50.4% | [8] 46.1% | [9] 100% | [10] 76.8% | [12] 76% | [13] 29.6% | [14] 42.6% | [15] 50.8% | [17] 101% | [18] 89%
active: [5] -4.76% | [11] -55.2% | [16] -9.39%

C[C@@H]1O[C@@H](O[C@@H]2C[C@H](c3ccc4c(c3O)C(=O)C3=C(C4=O)[C@@]4(O)C(=O)C[C@](C)(O)C[C@@]4(O)C=C3)O[C@H](C)[C@H]2O)C[C@H](O)[C@@H]1O
inactive: [1] 76.7% | [2] 92% | [3] 96.7% | [4] 102% | [5] 92% | [6] 106% | [7] 91.2% | [8] 105% | [9] 94.4% | [10] 91.8% | [11] 93.8% | [12] 100% | [13] 103% | [14] 95% | [15] 91.8% | [16] 98.9% | [17] 102% | [18] 99.7%

COCC[C@H]1CCC/C=C/[C@@H]2C[C@H](O)C[C@H]2[C@H](O)/C=C/C(=O)O1
active: [1] 2.43% | [3] 5.65% | [4] 9.73% | [8] -47.8% | [10] 3% | [11] -10.9% | [12] 5.84% | [13] 9.56% | [14] -20.8% | [15] -8.53% | [16] -66.7% | [17] 2.4% | [18] -51.4%
inactive: [2] 11.1% | [5] 26.6% | [6] 33.6% | [7] 16.1% | [9] 30.1%

O=C(O)C1CN(c2cccc(Cl)c2)N(c2cccc(Cl)c2)C1=O (stereo unspecified)
inactive: [1] 85% | [2] 107% | [3] 93.2% | [4] 75.3% | [5] 96% | [6] 88.9% | [7] 89.8% | [8] 87.1% | [9] 91% | [10] 93.9% | [11] 88.9% | [12] 101% | [13] 94.2% | [14] 97.8% | [15] 91.8% | [16] 97.4% | [17] 103% | [18] 81.3%

Cc1cc(C(=O)Nc2cc(Nc3ncccc3-c3ncnc4nc[nH]c34)ccc2F)cc(C(F)(F)F)c1
inactive: [1] 51.3% | [2] 53.8% | [3] 57.2% | [4] 33.3% | [5] 47.7% | [6] 87.2% | [7] 103% | [8] 68% | [9] 38.1% | [10] 52.1% | [11] 64.8% | [12] 91.3% | [13] 26.2% | [14] 33.9% | [15] 66.9% | [16] 19.1% | [17] 30.6% | [18] 49.5%

CCOC(=O)N1CCN(S(=O)(=O)c2oc(-c3ccc(Cl)cc3)nc2C#N)CC1
active: [1] 4.64% | [14] -49%
inactive: [2] 67.3% | [3] 70.8% | [4] 106% | [5] 103% | [6] 102% | [7] 87.9% | [8] 32.2% | [9] 102% | [10] 102% | [11] 65.4% | [12] 92.2% | [13] 98.6% | [15] 62.2% | [16] 14.1% | [17] 104% | [18] 108%

COc1ccc2c(c1)c(-c1ccc(-c3cn(C)c4ccc(OC)cc34)[nH]1)cn2C
active: [1] -10.7% | [2] 2.15% | [3] 7.19% | [5] -40.3% | [8] -42% | [9] -13% | [10] 3.06% | [11] -51.2% | [12] -28.1% | [14] -48.6% | [16] 4.08% | [17] -3.55% | [18] 9.21%
inactive: [4] 30.9% | [6] 50.9% | [7] 23.1% | [13] 41.8% | [15] 38.9%

COc1cccc(NC(=O)c2cccc(C3CCc4c(cc(OC)c(OC)c4OC)O3)c2)c1 (stereo unspecified)
inactive: [1] 35.7% | [2] 28.4% | [3] 54.5% | [4] 81.8% | [5] 56.7% | [6] 71.7% | [7] 65.6% | [8] 81.1% | [9] 86.6% | [10] 55.9% | [11] 20.5% | [12] 41.5% | [13] 79.6% | [14] 100% | [15] 74.3% | [16] 62.4% | [17] 81.4% | [18] 81.5%

COc1cc(C2=NN(C(C)=O)C(c3ccc(N(C)C)cc3)C2)cc(OC)c1OC (stereo unspecified)
inactive: [1] 83.9% | [2] 99.1% | [3] 95.3% | [4] 82.3% | [5] 96.7% | [6] 110% | [7] 76.7% | [8] 124% | [9] 84.7% | [10] 99.2% | [11] 86.6% | [12] 94.4% | [13] 94.9% | [14] 94.9% | [15] 93.1% | [16] 86.9% | [17] 102% | [18] 95.4%

CCOC(=O)/C=C/c1c(C)[nH]c(=O)[nH]c1=O
inactive: [1] 69.6% | [2] 110% | [3] 83.2% | [4] 71.8% | [5] 97.5% | [6] 99.4% | [7] 112% | [8] 118% | [9] 105% | [10] 81.9% | [11] 102% | [12] 99.1% | [13] 109% | [14] 56.7% | [15] 69.6% | [16] 53% | [17] 107% | [18] 93.4%

COc1cc2c3c(c1O)-c1ccccc1[C@@H]1OC(=O)N(CC2)[C@H]31
inactive: [1] 98.2% | [2] 99.2% | [3] 97.8% | [4] 116% | [5] 105% | [6] 106% | [7] 114% | [8] 115% | [9] 102% | [10] 104% | [11] 89.6% | [12] 111% | [13] 107% | [14] 105% | [15] 90% | [16] 99.3% | [17] 96.8% | [18] 108%

CCOC(=O)C1=C(c2ccccc2)N=c2s/c(=C/c3ccc(Br)cc3)c(=O)n2C1c1ccc(O)cc1 (stereo unspecified)
inactive: [1] 54.8% | [2] 74.1% | [3] 89.2% | [4] 105% | [5] 75.1% | [6] 104% | [7] 93.1% | [8] 86.1% | [9] 84.4% | [10] 99.5% | [11] 69.7% | [12] 95.3% | [13] 96% | [14] 94.6% | [15] 77.1% | [16] 82.3% | [17] 105% | [18] 84.4%

COc1ccc2cc(-c3ccc(-c4ccc(C(=N)N)s4)s3)ccc2c1
active: [1] -14.5% | [2] -20.9% | [3] -32.6% | [4] -33% | [5] -45.6% | [8] -61.1% | [10] -43% | [11] -9.45% | [13] 0.918% | [14] -64.3% | [15] -60.9% | [16] -29.5% | [17] -58.1% | [18] -14.5%
inactive: [6] 97.2% | [7] 63% | [9] 90.3% | [12] 98.6%

CCOC(=O)c1c(-c2ccc(Cl)cc2)c(C#N)c2c(C#N)c(N)nn2c1N
inactive: [1] 11.9% | [2] 49.3% | [3] 75.9% | [4] 83.4% | [5] 77.3% | [6] 84.1% | [7] 62.2% | [8] 65.4% | [9] 75.3% | [10] 63.1% | [11] 46.5% | [12] 68.5% | [14] 52.6% | [15] 37.6% | [16] 59.5% | [17] 83.6% | [18] 58.7%
active: [13] 5.38%

COc1cc(-c2nc3ccc(C)cc3[nH]2)ccc1OCC(=O)N=Nc1c(O)[nH]c2ccc(Cl)cc12
inactive: [4] 11.1% | [6] 32% | [10] 83.4% | [12] 68.5%
active: [1] -32.8% | [2] -36.6% | [3] -34.7% | [5] -8% | [7] 4.74% | [8] -70.2% | [9] -22.3% | [11] -43.2% | [13] -2.5% | [14] -58.9% | [15] -64.9% | [16] -34.9% | [17] -32.5% | [18] -40.1%
